Assay results as given in PubChem BioAssay.
Activity calls are given as the source filed them.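 The calls were made as follows, unless noted: active = compound raises GLP1 secretion from the human gut endocrine cells, with no numeric limit stated; inactive = the rest.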 Positions of bridges follow the written chain, without caps; N, C: chain ends. Non-standard residues stand in square brackets, D forms with d. Residues, ends and D or L forms follow the SMILES beside them. hArg = N=C(N)NCCCC[C@H](N)C(=O)O; Mpa = O=C(O)CCS

Experiment: inhibition of endothelial tube formation, primary screen, imaging, VEGF stimulated, CD31 staining, tube area, NPC library (AID 1117340;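 active = compound that reduces growth-factor-driven endothelial tube area in a mixed cell culture, no cutoff stated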)
Settings: VEGF-stimulated ADSC/ECFC co-culture, at 10 µM, active compounds read high

| Structure (SMILES) | tube area decrease |
| --- | --- |
| C/C(=C(/OCCOc1ccc(Cl)cc1)c1ccc(Cl)cc1Cl)n1ccnc1 | 109% (active) |
| Cc1ccc(-c2ccccc2C#N)cc1 | -5.1% (inactive) |
| COc1cc(NS(=O)(=O)c2ccc(N)cc2)nc(C)n1 | -13% (inactive) |
| C=C(C)C(=O)OCC(O)CO (stereo not drawn) | -13.7% (inactive) |
| CC(C)CCCC(C)CCCC(C)CCCCC(C)CCCC(C)CCCC(C)C (stereo not drawn) | 4.8% (inactive) |
| Cc1cc(O)c(C)c(C)c1O | -1.3% (inactive) |
| Cc1cc(O)c(Cl)c(C)c1Cl | 7.2% (inactive) |
| C/C=C(/C(=C/C)c1ccc(OC(C)=O)cc1)c1ccc(OC(C)=O)cc1 | 65.4% (active) |
| C=CCN1CCc2nc(N)sc2CC1 | 7.1% (inactive) |
| COc1ccccc1OCC1CNC(=O)O1 (stereo not drawn) | -6.7% (inactive) |
| O=P(O)(O)C(O)(Cc1cnc2ccccn12)P(=O)(O)O | 7.8% (inactive) |
| O=C(O)CNC(=O)c1ccccc1I | 5.3% (inactive) |
| CC(=O)Nc1ccc(OC(=O)c2ccccc2OC(C)=O)cc1 | -15.2% (inactive) |
| CCN1CCCC1CN (stereo not drawn) | -0.3% (inactive) |
| CCOc1ccc(C(=O)OCCN(CC)CC)cc1 | -2.2% (inactive) |
| O=C(NCCc1c[nH]c2ccccc12)c1cccnc1 | 35.9% (inactive) |
| CCC(Cc1c(I)cc(I)c(O)c1I)C(=O)O (stereo not drawn) | -23.3% (inactive) |
| CC(O)CCCCn1c(=O)c2c(ncn2C)n(C)c1=O (stereo not drawn) | -9.4% (inactive) |
| C[C@]12C=CC(=O)C=C1[C@@H](F)C[C@@H]1[C@@H]2[C@@H](O)C[C@@]2(C)[C@H]1CC[C@]2(O)C(=O)CO | 11.3% (inactive) |
| NCC(=O)O | -10.9% (inactive) |

| Structure (SMILES) | tube area decrease |
| --- | --- |
| CCOCCn1c(C2CCN(CCc3ccc(C(C)(C)C(=O)O)cc3)CC2)nc2ccccc21 | 3.7% (inactive) |
| C[C@H]1C[C@H]2[C@@H]3CCC4=CC(=O)C=C[C@]4(C)[C@@]3(Cl)[C@@H](O)C[C@]2(C)[C@@]1(O)C(=O)CO | 14.4% (inactive) |
| NC(=O)[C@@H]1CSSCCC(=O)N[C@@H](CCCCN=C(N)N)C(=O)NCC(=O)N[C@@H](CC(=O)O)C(=O)N[C@@H](Cc2c[nH]c3ccccc23)C(=O)N2CCC[C@H]2C(=O)N1 ([Mpa][hArg]GDWPC-NH2; disulfide 1-7) | 79.4% (active) |
| COC(=O)C1=C(C)NC(COC(N)=O)=C(C(=O)OC(C)C)C1c1cccc(Cl)c1Cl (stereo not drawn) | 23.2% (inactive) |
| C[N+](C)(CCOc1ccccc1)Cc1cccs1 | -14.7% (inactive) |
| O=C(O)c1[nH]n(-c2ccc(S(=O)(=O)O)cc2)c(=O)c1N=Nc1ccc(S(=O)(=O)O)cc1 | -8.4% (inactive) |
| c1ccc(OCc2ccc(CCCN3CCOCC3)cc2)cc1 | 14% (inactive) |
| CCS(=O)(=O)c1ccc(OC)c(C(=O)OC)c1 | -10% (inactive) |
| COC(=O)/C=C(/C)N | -6% (inactive) |
| N#CCC(=O)NN | 0.1% (inactive) |
| Nc1nc(-c2ccccc2)c(Br)c(=O)[nH]1 | 17% (inactive) |
| CCCCCC=CCC=CCCCCCCCC(=O)OCC | 7.8% (inactive) |
| CCCCCCCC/C=C\CCCCCCCCN | 90% (active) |
| C/C(=C(\CCO)SS/C(CCO)=C(\C)N(C=O)Cc1cnc(C)nc1N)N(C=O)Cc1cnc(C)nc1N | -4.4% (inactive) |
| Cc1onc(-c2c(F)cccc2Cl)c1C(=O)Cl | -12.5% (inactive) |
| CSCC[C@H](N)C(=O)O | 2.3% (inactive) |
| CCCCCC(N)=O | 8.8% (inactive) |
| CCCCCCCCCCCCCCCCCCN(C)C | -8% (inactive) |
| O=C(Cn1ccnc1[N+](=O)[O-])NCc1ccccc1 | -8.5% (inactive) |

Experiment: glucagon-like peptide 1 release enhancers, primary assay, NCI-H716 cell line, NPC library (AID 1117341); also: reference of the scale not given here
Settings: NCI-H716 cells, at 10 µM, active compounds read high

| Structure (SMILES) | GLP1 secretion stimulation |
| --- | --- |
| C/C(=C(/OCCOc1ccc(Cl)cc1)c1ccc(Cl)cc1Cl)n1ccnc1 | 4.1% (inactive) |
| Cc1ccc(-c2ccccc2C#N)cc1 | 2.4% (inactive) |
| COc1cc(NS(=O)(=O)c2ccc(N)cc2)nc(C)n1 | 1% (inactive) |
| C=C(C)C(=O)OCC(O)CO (stereo not drawn) | -1.4% (inactive) |
| CC(C)CCCC(C)CCCC(C)CCCCC(C)CCCC(C)CCCC(C)C (stereo not drawn) | -2.5% (inactive) |
| Cc1cc(O)c(C)c(C)c1O | -0.5% (inactive) |
| Cc1cc(O)c(Cl)c(C)c1Cl | -2% (inactive) |
| C/C=C(/C(=C/C)c1ccc(OC(C)=O)cc1)c1ccc(OC(C)=O)cc1 | 11.9% (inactive) |
| C=CCN1CCc2nc(N)sc2CC1 | 0.8% (inactive) |
| COc1ccccc1OCC1CNC(=O)O1 (stereo not drawn) | -1.6% (inactive) |
| O=P(O)(O)C(O)(Cc1cnc2ccccn12)P(=O)(O)O | 4.3% (inactive) |
| O=C(O)CNC(=O)c1ccccc1I | 0.7% (inactive) |
| CC(=O)Nc1ccc(OC(=O)c2ccccc2OC(C)=O)cc1 | -1.2% (inactive) |
| CCN1CCCC1CN (stereo not drawn) | 3.1% (inactive) |
| CCOc1ccc(C(=O)OCCN(CC)CC)cc1 | 1.9% (inactive) |
| O=C(NCCc1c[nH]c2ccccc12)c1cccnc1 | 0.6% (inactive) |
| CCC(Cc1c(I)cc(I)c(O)c1I)C(=O)O (stereo not drawn) | -3.4% (inactive) |
| CC(O)CCCCn1c(=O)c2c(ncn2C)n(C)c1=O (stereo not drawn) | -3.4% (inactive) |
| C[C@]12C=CC(=O)C=C1[C@@H](F)C[C@@H]1[C@@H]2[C@@H](O)C[C@@]2(C)[C@H]1CC[C@]2(O)C(=O)CO | -2.3% (inactive) |
| NCC(=O)O | 1.3% (inactive) |

| Structure (SMILES) | GLP1 secretion stimulation |
| --- | --- |
| CCOCCn1c(C2CCN(CCc3ccc(C(C)(C)C(=O)O)cc3)CC2)nc2ccccc21 | -2.2% (inactive) |
| C[C@H]1C[C@H]2[C@@H]3CCC4=CC(=O)C=C[C@]4(C)[C@@]3(Cl)[C@@H](O)C[C@]2(C)[C@@]1(O)C(=O)CO | -0.3% (inactive) |
| NC(=O)[C@@H]1CSSCCC(=O)N[C@@H](CCCCN=C(N)N)C(=O)NCC(=O)N[C@@H](CC(=O)O)C(=O)N[C@@H](Cc2c[nH]c3ccccc23)C(=O)N2CCC[C@H]2C(=O)N1 ([Mpa][hArg]GDWPC-NH2; disulfide 1-7) | -2.7% (inactive) |
| COC(=O)C1=C(C)NC(COC(N)=O)=C(C(=O)OC(C)C)C1c1cccc(Cl)c1Cl (stereo not drawn) | 0.3% (inactive) |
| C[N+](C)(CCOc1ccccc1)Cc1cccs1 | -1.6% (inactive) |
| O=C(O)c1[nH]n(-c2ccc(S(=O)(=O)O)cc2)c(=O)c1N=Nc1ccc(S(=O)(=O)O)cc1 | -3% (inactive) |
| c1ccc(OCc2ccc(CCCN3CCOCC3)cc2)cc1 | -0.1% (inactive) |
| CCS(=O)(=O)c1ccc(OC)c(C(=O)OC)c1 | 1% (inactive) |
| COC(=O)/C=C(/C)N | 2.3% (inactive) |
| N#CCC(=O)NN | -0.8% (inactive) |
| Nc1nc(-c2ccccc2)c(Br)c(=O)[nH]1 | 3.9% (inactive) |
| CCCCCC=CCC=CCCCCCCCC(=O)OCC | 8.5% (inactive) |
| CCCCCCCC/C=C\CCCCCCCCN | 24.7% (active) |
| C/C(=C(\CCO)SS/C(CCO)=C(\C)N(C=O)Cc1cnc(C)nc1N)N(C=O)Cc1cnc(C)nc1N | -0.7% (inactive) |
| Cc1onc(-c2c(F)cccc2Cl)c1C(=O)Cl | -1.4% (inactive) |
| CSCC[C@H](N)C(=O)O | -2.6% (inactive) |
| CCCCCC(N)=O | 0.3% (inactive) |
| CCCCCCCCCCCCCCCCCCN(C)C | -0.1% (inactive) |
| O=C(Cn1ccnc1[N+](=O)[O-])NCc1ccccc1 | -4.4% (inactive) |
